Results as given in PubChem BioAssay (NCATS).
Records with an inconclusive call do not appear. Active and inactive are the calls of the source. Unless noted, calls come from the whole dose curve; as a rule, active = well fitted curve in the direction sought with a large enough effect; inconclusive = small, poorly fitted or top-dose-only effect, or another doubt; inactive = no such curve, though single readings can be large; an effect the other way counts as inactive or inconclusive.

Assays:
[1] = S16 Schwann cell viability assay (CellTiter-Glo assay) (AID 624031);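 note: cellular ATP luminescence as a viability measure; nearly all actives have a fitted effect of over 70% in size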
Outline: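 Untransfected S16 rat Schwann cells; compound 24 h, 37 °C/5% CO2; CellTiter-Glo ATP luminescence. % activity vs no-cell wells and DMSO controls (0%); concentration-effect curves classed by r2, response magnitude, activity.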

[2] = S16 Schwann cell PMP22 intronic element beta-lactamase assay (AID 624044; calls by dose curve; note: nearly all actives have a fitted effect of over 15% in size)
Outline: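 Rat S16 Schwann cells with beta-Lac driven by a PMP22 intronic element, compound-treated 24 h at 37 °C. LiveBLAzer FRET B/G read: 460 nm normalized to potassium clavulanate vs DMSO; 535 nm FRET as viability; concentration-effect curves classified.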

[3] = tested on: CP194; assay: qHTS profiling for inhibitors of Plasmodium falciparum proliferation (AID 504749); note: nearly all actives have a fitted effect of over 60% in size; note: potency is the fitted concentration of half-maximal effect; details: P. falciparum in erythrocytes, SYBR Green DNA, 72 h; series mostly up to 28.7 µM
Outline: (§1)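 P. falciparum-infected erythrocytes (0.3% parasitemia, 2.5% hematocrit) incubated with compound 72 h at 37 C, 5% CO2. Parasite DNA detected by SYBR Green after lysis, overnight at room temperature; normalised to 0.29 uM artemisinin and DMSO.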

[4] = tested on: CP201; assay: as above; details: P. falciparum in erythrocytes, SYBR Green DNA, 72 h; series mostly up to 28.7 µM
Outline: as §1

[5] = tested on: CP203; assay: as above; details: P. falciparum in erythrocytes, SYBR Green DNA, 72 h; series mostly up to 28.7 µM
Outline: as §1

[6] = tested on: CP211; assay: as above; details: P. falciparum in erythrocytes, SYBR Green DNA, 72 h; series mostly up to 28.7 µM
Outline: as §1

[7] = tested on: CP215; assay: as above; details: P. falciparum in erythrocytes, SYBR Green DNA, 72 h; series mostly up to 28.7 µM
Outline: as §1

[8] = tested on: CP250; assay: as above; details: P. falciparum in erythrocytes, SYBR Green DNA, 72 h; series mostly up to 28.7 µM
Outline: as §1

[9] = tested on: CP256; assay: as above; details: P. falciparum in erythrocytes, SYBR Green DNA, 72 h; series mostly up to 28.7 µM
Outline: as §1

[10] = tested on: CP262; assay: as above; details: P. falciparum in erythrocytes, SYBR Green DNA, 72 h; series mostly up to 28.7 µM
Outline: as §1

[11] = tested on: CP265; assay: as above; details: P. falciparum in erythrocytes, SYBR Green DNA, 72 h; series mostly up to 28.7 µM
Outline: as §1

[12] = tested on: CP291; assay: as above; details: P. falciparum in erythrocytes, SYBR Green DNA, 72 h; series mostly up to 28.7 µM
Outline: as §1

[13] = tested on: CP325; assay: as above; details: P. falciparum in erythrocytes, SYBR Green DNA, 72 h; series mostly up to 28.7 µM
Outline: as §1

[14] = tested on: CP335; assay: as above; details: P. falciparum in erythrocytes, SYBR Green DNA, 72 h; series mostly up to 28.7 µM
Outline: as §1

[15] = tested on: Dd2; assay: as above; details: P. falciparum in erythrocytes, SYBR Green DNA, 72 h; series mostly up to 28.7 µM
Outline: as §1

[16] = tested on: GB4; assay: as above; details: P. falciparum in erythrocytes, SYBR Green DNA, 72 h; series mostly up to 28.7 µM
Outline: as §1

[17] = tested on: PC15; assay: as above; details: P. falciparum in erythrocytes, SYBR Green DNA, 72 h; series mostly up to 28.7 µM
Outline: as §1

[18] = target: Cytochrome P450 3A4 (Homo sapiens) (UniProt P08684); assay: qHTS Assay for Inhibitors and Substrates of Cytochrome P450 3A4 (AID 884); note: nearly all actives have a fitted effect of over 50% in size; note: potency is the fitted concentration of half-maximal effect
Outline: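 20 nM human CYP3A4 with 25 uM Luciferin-PPXE (at KM) in 200 mM KPO4, preincubated 10 min with compound; NADPH regeneration started a 60 min RT reaction. Luciferin detected by luminescence, normalized to 57 uM ketoconazole as full inhibition.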

[19] = S16 Schwann cell PMP22 intronic element firefly luciferase assay (AID 624032); note: nearly all actives have a fitted effect of over 30% in size; note: potency is the fitted concentration of half-maximal effect
Outline: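 Rat S16 Schwann cells stably carrying firefly luciferase driven by a PMP22 intronic element, in 10% FBS, treated 24 h at 37 C. ONE-Glo luminescence normalized to PTC124 control and DMSO (0%); curves classed by r2, magnitude and activity.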

[20] = tested on: CP315; assay: qHTS profiling for inhibitors of Plasmodium falciparum proliferation (AID 504749); note: nearly all actives have a fitted effect of over 60% in size; note: potency is the fitted concentration of half-maximal effect; details: P. falciparum in erythrocytes, SYBR Green DNA, 72 h; series mostly up to 28.7 µM
Outline: as §1

Measured: Potency

Sequence of Cytochrome P450 3A4 (Homo sapiens) (P08684 whole entry, looked up): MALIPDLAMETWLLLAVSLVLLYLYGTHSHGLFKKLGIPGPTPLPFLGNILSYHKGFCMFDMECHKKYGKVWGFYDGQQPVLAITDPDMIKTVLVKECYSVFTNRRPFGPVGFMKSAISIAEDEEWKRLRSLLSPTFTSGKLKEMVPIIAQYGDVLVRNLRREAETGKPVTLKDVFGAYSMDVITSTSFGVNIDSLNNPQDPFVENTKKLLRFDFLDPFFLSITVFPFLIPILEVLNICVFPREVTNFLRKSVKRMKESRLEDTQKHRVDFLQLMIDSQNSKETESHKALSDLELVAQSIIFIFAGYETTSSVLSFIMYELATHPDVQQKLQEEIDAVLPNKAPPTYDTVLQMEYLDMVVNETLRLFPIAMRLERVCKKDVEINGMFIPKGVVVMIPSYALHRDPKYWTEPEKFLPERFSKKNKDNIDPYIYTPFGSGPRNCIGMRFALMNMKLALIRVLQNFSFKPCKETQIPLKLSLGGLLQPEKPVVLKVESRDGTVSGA

CC(C)C[C@H]1C(=O)N2CCCC2[C@]2(O)O[C@](NC(=O)[C@@H]3C=C4c5cccc6[nH]c(Br)c(c56)C[C@H]4N(C)C3)(C(C)C)C(=O)N12 (stereo not given in full)
active: [3] 13.5 µM | [4] 13.5 µM | [5] 9.53 µM | [6] 15.1 µM | [7] 8.49 µM | [8] 12.6 µM | [9] 11.2 µM | [10] 8.49 µM | [11] 5.62 µM | [12] 10.7 µM | [13] 9.53 µM | [14] 3.79 µM | [15] 2.51 µM | [16] 6.01 µM | [17] 7.94 µM
inactive: [1] | [2]

COc1cc(=O)n(C)c2c(OCC(O)C(C)(C)O)cccc12 (stereo not given)
inactive: [18]

COc1ccc(CCNC[C@@H](O)c2ccc(O)cc2)cc1OC
not listed: [5] | [18]
inactive: all other assays above

CC(C)(C)[C@]1(O)CCN2CC3c4ccccc4CCc4cccc(c43)[C@@H]2C1 (stereo not given in full)
inactive: [7] | [20]
active: [19] 36.1 µM | [14] 10.7 µM | [15] 10 µM | [16] 9.53 µM

N[C@H](Cc1ccc(O)c(O)c1)C(=O)O
inactive: [8] | [9] | [11]

COc1cc2c(cc1OC)C(c1ccccc1)CN(C)CC2 (stereo not given)
not listed: [8] | [9] | [11] | [14] | [15] | [16] | [18]
inactive: all other assays above

COC(=O)c1c(-c2cc(OC)c(OC)c(OC)c2)c2ccc(OCc3ccccn3)cc2c(=O)n1-c1ccc(N)cc1
active: [18] 0.398 µM

CCCC(=O)NCCc1c2n(c3ccc(OC)cc13)Cc1ccccc1-2
active: [18] 2.51 µM

CN1C[C@H](C(=O)N[C@]2(C)O[C@@]3(O)C4CCCN4C(=O)[C@H](Cc4ccccc4)N3C2=O)C[C@@H]2c3cccc4[nH]cc(c34)C[C@H]21 (stereo not given in full)
active: [8] 11.2 µM | [9] 7.94 µM | [11] 5.62 µM | [15] 2.82 µM | [17] 1.12 µM
